Some test systems named below: DDR1; DDR2; DMPK; DYRK1A.
Conditions in all cases: concentration: 1 μM, replicates: in singlicate; n = 1
The subject of another test is T1, DCAMKL2.
T1 construct: gene DCLK2

For a further test, the system named is T2, DCAMKL3.
T2 construct: gene DCLK3

A further test has as its system T3, DLK.
T3 construct: gene MAP3K12

A further test has as its system T4, DMPK2.
T4 construct: gene CDC42BPG

In a further test the test system is T5, DRAK1.
T5 construct: gene STK17A

For a further test, the system named is T6, DRAK2.
T6 construct: gene STK17B
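Note: KINOMEscan kinase panel screen.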

Take `Cn1cc(-c2ccc3c(c2)CCN3C(=O)Cc2cccc(Cl)c2)c2c(N)ncnc21` [GSK2606590]: the “%Inh” value in the test with DCAMKL2 was 19%; in the test with DCAMKL3 it was 0%; in the test with DDR1 it was 99.5%; in the test on DDR2, 57%; with DLK, 51%; in the test on DMPK2, 53%. For the same compound, the “%Inh” value with DMPK stood at 0%; with DRAK1, 0%; in the test with DRAK2, 0%; in the test on DYRK1A, 11%.

Regarding `Cn1cc(-c2ccc3c(c2)CCN3C(=O)Cc2cccc(F)c2)c2c(N)ncnc21` [GSK2603358], the “%Inh” value in the test with DCAMKL2 is given as 0%; in the test on DCAMKL3, 32%; with DDR1 it was 69%; in the test with DDR2, 30%; with DLK, 22%; in the test on DMPK2, 50%. Moreover, the “%Inh” value worked out at 0% in the test on DMPK, 0% with DRAK1, 0% with DRAK2 and 15% in the test with DYRK1A.

For the compound `O=C(Nc1cccc(-c2nn3ccccc3c2-c2ccnc(Nc3cccc(C(F)(F)F)c3)n2)c1)c1c(F)cccc1F` [GSK292658], the “%Inh” value in the test on DCAMKL2 turned out to be 0%; in the test with DCAMKL3, 0%; in the test on DDR1, 99.3%; in the test with DDR2 it was 50%; in the test on DLK, 2%; in the test with DMPK2, 49%. Besides, the “%Inh” value with DMPK was determined as 0%; in the test with DRAK1, 0%; in the test on DRAK2 it was 0%; with DYRK1A it was 9%.

Regarding `O=C(Nc1cccc(-c2nn3ccccc3c2-c2ccnc(Nc3cccc(F)c3)n2)c1)c1c(F)ccc(F)c1Cl` [GSK357952], the “%Inh” value came out at 7% with DCAMKL2; 1% in the test with DCAMKL3; 100% in the test on DDR1; 82% in the test on DDR2; 3% in the test on DLK; 19% in the test on DMPK2. Also, the “%Inh” value in the test with DMPK is 0%; in the test on DRAK1 it was 3%; in the test with DRAK2, 0%; with DYRK1A it was 6%.

On to `Cc1occc1-c1ncc(OC[C@@H](N)Cc2c[nH]c3ccccc23)cc1-c1ccc2[nH]nc(C)c2c1.O=C(O)C(F)(F)F` [GSK682037], for which the “%Inh” value in the test with DCAMKL2 stood at 14%; in the test on DCAMKL3, 0%; in the test with DDR1, 0%; in the test on DDR2 it was 5%; in the test with DLK, 1%; in the test with DMPK2 it was 67%. The “%Inh” value turned out to be 95% in the test with DMPK, 0% with DRAK1, 0% in the test on DRAK2 and 15% with DYRK1A.

In the case of `Nc1ncnc2c1nc(-c1ccccc1)n2-c1ccccc1` [SKF-97293], the “%Inh” value in the test on DCAMKL2 is recorded as 0%; in the test with DCAMKL3, 3%; with DDR1, 6%; in the test with DDR2, 41%; in the test on DLK, 23%; in the test on DMPK2, 0%. The “%Inh” value with DMPK is 6%; in the test on DRAK1, 0%; in the test with DRAK2 it was 0%; in the test with DYRK1A, 6%.

With `COc1cccc(C2=C(Nc3ccc(Cl)c(C(=O)O)c3)C(=O)NC2=O)c1` [SB-390769], the “%Inh” value came to 20% in the test with DCAMKL2; 1% with DCAMKL3; 0% in the test with DDR1; 36% in the test on DDR2; 0% in the test with DLK; 0% in the test on DMPK2. Further, the “%Inh” value in the test with DMPK was 0%; in the test on DRAK1 it was 100%; in the test on DRAK2, 100%; in the test with DYRK1A it was 18%.

Consider `COc1cc2c(cc1OCCN1CCNCC1)ncc1c3ccc(C#N)cc3[nH]c21`, for which the “%Inh” value in the test on DCAMKL2 was found to be 3%; with DCAMKL3, 4%; in the test on DDR1, 0%; with DDR2 it was 1%; with DLK, 85%; in the test on DMPK2, 0%. For the same compound, the “%Inh” value in the test on DMPK was determined as 5%; in the test with DRAK1, 99.5%; in the test on DRAK2 it was 99.6%; in the test on DYRK1A, 93.1%.

Consider `Oc1cc(Nc2ccnc3cc(I)ccc23)ccc1F` [GW552771], for which the “%Inh” value in the test on DCAMKL2 came out at 0%; in the test on DCAMKL3 it was 0%; in the test on DDR1 it was 14%; in the test with DDR2, 19%; in the test on DLK, 32%; in the test on DMPK2 it was 0%. Moreover, the “%Inh” value in the test with DMPK amounted to 0%; with DRAK1 it was 0%; with DRAK2 it was 6%; in the test with DYRK1A, 36%.

As to `c1ccc(-c2cnc3nccnn23)cc1` [AH20685], the “%Inh” value in the test on DCAMKL2 is on record as 27%; in the test with DCAMKL3, 0%; in the test with DDR1, 0%; in the test with DDR2 it was 24%; with DLK it was 20%; in the test on DMPK2, 0%. Also, the “%Inh” value was 0% with DMPK, 0% in the test on DRAK1, 0% with DRAK2 and 42% in the test with DYRK1A.

As for `CNC(=O)c1ccccc1Nc1nc(Nc2ccc(N3CCOCC3)cc2)ncc1Cl.Cl` [GSK1576028], the “%Inh” value was 31% in the test on DCAMKL2; 81% with DCAMKL3; 95.1% in the test on DDR1; 73% in the test with DDR2; 95% in the test on DLK; 25% with DMPK2. The “%Inh” value is 81% in the test on DMPK, 95.1% in the test on DRAK1, 60% with DRAK2 and 94.4% in the test with DYRK1A.

`O=C(Nc1ccccc1F)NC1CCN(c2ccnc(Nc3ccc(F)cc3)n2)CC1` [GSK1379800]: the “%Inh” value in the test on DCAMKL2 is on record as 0%; in the test with DCAMKL3, 0%; with DDR1 it was 0%; in the test with DDR2, 31%; in the test on DLK, 24%; in the test on DMPK2, 4%. The “%Inh” value in the test with DMPK was found to be 0%; in the test on DRAK1, 0%; with DRAK2, 0%; in the test on DYRK1A, 4%.

With `Cl.Cl.NCC(NC(=O)c1cc(-c2ccccc2)c(-c2ccnc3[nH]ccc23)s1)c1ccccc1` (stereo not shown) [GSK1321561], the “%Inh” value is given as 0% in the test with DCAMKL2; 10% with DCAMKL3; 99.7% with DDR1; 76% in the test with DDR2; 35% in the test with DLK; 94.7% with DMPK2. Besides, the “%Inh” value in the test with DMPK came out at 82%; with DRAK1, 41%; in the test on DRAK2, 0%; in the test with DYRK1A it was 13%.

Take `CN1CCN(CCCNc2nccc(-c3c(-c4ccc(F)cc4)nn4cc(C(F)(F)F)ccc34)n2)CC1` [GW621581]: the “%Inh” value amounted to 0% with DCAMKL2; 25% in the test with DCAMKL3; 100% in the test on DDR1; 81% in the test with DDR2; 16% in the test with DLK; 0% in the test with DMPK2. The “%Inh” value with DMPK was determined as 0%; in the test on DRAK1, 33%; with DRAK2, 0%; in the test with DYRK1A, 5%.

As to `CSc1cccc2c(-c3ccncn3)c(-c3ccc(F)cc3)nn12` [GW514786], the “%Inh” value in the test with DCAMKL2 is reported as 20%; in the test on DCAMKL3, 0%; in the test with DDR1, 78%; with DDR2, 63%; in the test with DLK, 24%; in the test with DMPK2 it was 59%. Also, the “%Inh” value with DMPK stood at 13%; in the test on DRAK1, 0%; with DRAK2, 0%; with DYRK1A it was 18%.

For `COc1cc(Nc2nccc(N3CCC(NC(=O)c4cc5ccccc5s4)C3)n2)cc(OC)c1OC` (stereo not shown) [GSK1379760], the “%Inh” value with DCAMKL2 came to 14%; in the test on DCAMKL3, 0%; in the test on DDR1 it was 0%; in the test with DDR2 it was 39%; in the test with DLK, 31%; in the test with DMPK2, 5%. Further, the “%Inh” value in the test with DMPK, in the test with DRAK1, in the test with DRAK2 and in the test on DYRK1A was 0% each time.

The record behind these values is paper PMC5540273 (PLoS ONE, 2017).
